Only some compounds are listed: those with a hit (about 4.9% of all), similar ones and a draw of the others.
SKKanGAS inh: S. pyogenes SKKanGAS growth inhibitors in kanamycin, primary screen, streptokinase expression inhibitor project, SKKanGAS strain, BacTiter-Glo luminescence. 6 h. inhibition, % at 7.5 µM. 1.3% of 300,000 active. AID 1662, 2009;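 active means mean replicate score, as percent of positive control median, at least 50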;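 further: strain carries kanamycin resistance gene driven by streptokinase promoter and grows in 40 µg/ml kanamycin; loss of luminescence reflects streptokinase promoter inhibition or plain growth inhibition; 0% = median of DMSO wells and 100% = positive control at its reference dose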
NALP1 inh: NALP1 inflammasome inhibitors in reconstituted yeast, colorimetric, S. cerevisiae, triplicate retest; S. cerevisiae NALP1/ASC/caspase-1 growth, X-gal OD620, 72 h; inhibition, % at 10 µM; 0.61% of 280,000 active; AID 2071, 2009; in the data active means inhibition mostly above about 24%, no sharp cut-off; inactive means mostly below about 32%
TIM10 inh: growth inhibitors of isogenic TIM10 control yeast, primary screen, counter-screen for tim10-1 yeast inhibitor project, luminescence, uHTS; S. cerevisiae TIM10 strain growth, BacTiter-Glo luminescence, 24 h; inhibition, % at 10 µM; 1.4% of 330,000 active;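 active means inhibition of 40% or more at the single tested concentration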;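 further: wild-type TIM10 isogenic control strain grown at permissive 25 °C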
tim10-1 inh: growth inhibitors of tim10-1 mutant yeast, primary screen, luminescence, uHTS; S. cerevisiae tim10-1 ts strain growth, BacTiter-Glo, 24 h; 2.2% of 330,000 active; AID 463190, 2010; inhibition, % at 20 µM;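 active means inhibition of at least 40%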;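 further: mutant grown at 25 °C; 0% = DMSO wells with yeast and 100% = wells holding no yeast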
NLRP3 yeast inh: NALP3 inflammasome inhibitors in reconstituted yeast, primary screen, luminescence, uHTS. Yeast reconstituted NLRP3/ASC/caspase-1, beta-gal luminescence, 24 h. inhibition, % at 10 µM. 0.39% of 330,000 active;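 active means inhibition of 50% or more; inactive means inhibition below 50%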;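 further: plate controls were induced DMSO wells for no effect and uninduced yeast grown without galactose for full effect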
tim23-1 inh: growth inhibitors of tim23-1 mutant yeast, primary screen, luminescence, uHTS. S. cerevisiae tim23-1 growth, BacTiter-Glo luminescence, 24 h. inhibition, % at 20 µM. 1.3% of 330,000 active;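 active means growth inhibition of the mutant yeast at or above 50%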;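 further: temperature-sensitive mutant grown at 25 °C; plate controls were DMSO-treated mutant yeast for no effect and medium wells lacking yeast for full effect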
Numbers without * were called inactive; / = not tested or not shown.

SMILES	SKKanGAS inh	NALP1 inh	TIM10 inh	tim10-1 inh	NLRP3 yeast inh	tim23-1 inh
OCCCCC#Cc1c(-c2ccsc2)sc2ccccc12	65*	-1	14	33	16	39
OCCNNC(=S)NC1CC2C=CC1C2 (stereo unspecified)	-2	-7	-23	-1	22	-4
Cc1cc(C)nc(SCC(=O)NC2=NN=C(c3ccc(Br)cc3)CS2)n1	99*	-7	12	33	2	45
Cc1c(Cl)cnc(NC(=O)COC(=O)c2ccncc2)c1Cl	/	/	2	6	0	5
COCCN(C(=O)COC(=O)CCc1ccccc1)c1c(N)n(Cc2ccccc2)c(=O)[nH]c1=O	/	/	-1	-10	10	1
Cc1c(CC(=O)NCC(=O)O)c(=O)oc2cc3c(cc12)CCC(C)(C)O3	1	3	-1	6	0	2
Cc1ccc(C(=O)Nc2nnc(-c3ccco3)o2)cc1	13	6	24	36	8	9
CC(C)Cn1c(=O)c(C(=O)N/N=C/c2cccc(F)c2)c(O)c2ccccc21	64*	8	-6	-2	4	-3
CCSC(=Nc1ccccc1)N1CCOCC1	-6	/	-16	-21	17	0
O=C(OCC(=O)c1ccccc1Br)c1ccncc1	-3	-14	0	14	-7	13
COc1cccc(NC(=O)c2ccccc2F)c1	/	/	2	-19	19	24
Cc1nn(CC(O)CN2c3ccccc3Sc3ccccc32)c(C)c1Br (stereo unspecified)	100*	6	2	14	10	34
O=C(CSc1c[nH]c2ccccc12)N1CCCc2ccccc21	-2	29	7	25	31	31
COc1ccc(/C=N/NC(=O)c2cc(C(C)(C)C)[nH]n2)cc1COc1ccc(F)cc1F	61*	11	3	18	3	37
Cc1cc(/C=C2\C(=N)N3N=C(S(C)(=O)=O)SC3=NC2=O)c(C)n1Cc1ccccc1	54*	19	17	27	-3	22
COc1cc(N2N=C(c3ccccc3)CC2c2ccccc2)c(C=O)cc1C=O (stereo unspecified)	55*	3	3	15	9	10
OC(CN1CCN(Cc2ccccc2)CC1)Cn1c2ccccc2c2ccccc21 (stereo unspecified)	13	50*	30	28	31	0
Cc1cc(C(F)(F)F)n2nc(C(=O)O)c(Cl)c2n1	2	-6	2	-16	9	0
O=C(CCCC(=O)Nc1cccc(Br)c1)N/N=C/c1cc([N+](=O)[O-])ccc1O	99*	20	16	33	34	22
Cc1csc(SCC(=O)N(C)C2CCS(=O)(=O)C2)n1 (stereo unspecified)	/	/	-6	-2	17	-10
C#CCNC(=O)C1=C[C@@H](C)[C@H](CCCO)[C@@H](OCC)O1	-2	/	2	-23	32	-3
CC(C)C(=O)OC1CCS(=O)(=O)c2sccc21 (stereo unspecified)	-10	-8	0	9	5	0
CCC(=O)NCCCOc1ccccc1	-14	27*	4	2	26	3
CC1CCN(C(=O)COC(=O)c2ccc(Br)o2)CC1	-3	34*	4	1	25	13
Cn1cc(S(=O)(=O)N2CCCC2)cc1C(=O)O	/	/	8	-9	-8	1
SMILES	SKKanGAS inh	NALP1 inh	TIM10 inh	tim10-1 inh	NLRP3 yeast inh	tim23-1 inh
O=C(/C=C/c1ccccc1)c1cc(Br)ccc(=O)c1O	98*	-7	-8	-1	22	0
COc1ccc(CC(=O)NCc2n[nH]c(=S)n2-c2cccc(Cl)c2)cc1	9	-27	1	-2	18	3
CCN(CC)C(=O)OCCc1cc2ccccc2c(=O)o1	/	/	2	13	8	10
COc1cccc(-c2sc3ccccc3c2-c2ccc(OCCN3CCCC3)cc2)c1	/	/	-26	4	34	17
CCOc1cc(CNCc2ccncc2)cc(Br)c1OCc1ccc(F)cc1	-10	51*	28	16	43	-3
CCOC(=O)/C=C1\Nc2ccccc2OC1=O	2	47*	-24	-23	38	-4
COc1cc(C(=O)NCC(c2ccc(F)cc2)N2CCOCC2)ccc1OCc1ccccc1Cl (stereo unspecified)	2	/	29	25	17	28
O=C(NCC(=O)N(CCN1CCOCC1)C(C(=O)NC1CCCC1)c1ccccc1)c1cccs1 (stereo unspecified)	1	7	-8	-2	4	3
OCCN(CCO)c1ccc(C(c2ccccc2Cl)c2ccc(N(CCO)CCO)cc2Cl)c(Cl)c1	83*	28	-5	28	1	4
O=C(/C=C/c1cccs1)NC(=S)NNC(=O)Cc1cccs1	68*	-56	17	14	15	1
CC(Sc1ccsc1[N+](=O)[O-])C(=O)NCc1ccco1 (stereo unspecified)	-7	4	8	21	0	2
O=C(/C=C/c1ccccc1)NC(NC(=S)Nc1ccc(Cl)cc1Cl)C(Cl)(Cl)Cl (stereo unspecified)	76*	15	-5	4	3	-3
COc1cc2oc3cc(C#Cc4ccc(N)cc4)ccc3c(=O)c2cc1OC	58*	/	0	-4	9	-5
CN(C)CCCN(C(=O)c1ccc2c(c1)CCCC2)c1nc2ccc(Cl)cc2s1	2	82*	29	2	33	47
CCC(NC(=O)CCl)c1ccc(C)cc1 (stereo unspecified)	2	11	12	12	-1	10
Cc1c(NC(=O)c2ccc(F)cc2)c(=O)n(-c2ccccc2)n1C	-5	36*	-18	-1	17	-9
CN1CCN(CC(=O)N(Cc2c(C#N)c3ccccc3n2C)c2ccccc2)CC1	-6	30*	9	12	8	17
Cc1ccc(-c2nc3cccnc3s2)cc1NS(=O)(=O)c1ccc2c(c1)OCCO2	40	9	16	27	-19	35

Assay outcomes deposited in PubChem BioAssay by several laboratories.
